# Results taken from PMC4336329 (PLoS ONE, 2015).
# The whole screen tested about 310,000 compounds, of which about 14,000 (4.5%) showed an effect of 50% or more. The effect is printed as a negative number. The sample as a whole holds a higher share of strong results than the screen did.
# Biological target: human ether-à-go-go-related gene (hERG) potassium channel (human, UniProt Q12809)
# Experiment: primary screen, population patch clamp on CHO cells stably expressing hERG; higher = less effect of the substance
# 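Further: peak tail current of the secondary pulse compared with the same well before compound.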
# Chain of human ether-à-go-go-related gene (hERG) potassium channel (Q12809 whole entry, looked up): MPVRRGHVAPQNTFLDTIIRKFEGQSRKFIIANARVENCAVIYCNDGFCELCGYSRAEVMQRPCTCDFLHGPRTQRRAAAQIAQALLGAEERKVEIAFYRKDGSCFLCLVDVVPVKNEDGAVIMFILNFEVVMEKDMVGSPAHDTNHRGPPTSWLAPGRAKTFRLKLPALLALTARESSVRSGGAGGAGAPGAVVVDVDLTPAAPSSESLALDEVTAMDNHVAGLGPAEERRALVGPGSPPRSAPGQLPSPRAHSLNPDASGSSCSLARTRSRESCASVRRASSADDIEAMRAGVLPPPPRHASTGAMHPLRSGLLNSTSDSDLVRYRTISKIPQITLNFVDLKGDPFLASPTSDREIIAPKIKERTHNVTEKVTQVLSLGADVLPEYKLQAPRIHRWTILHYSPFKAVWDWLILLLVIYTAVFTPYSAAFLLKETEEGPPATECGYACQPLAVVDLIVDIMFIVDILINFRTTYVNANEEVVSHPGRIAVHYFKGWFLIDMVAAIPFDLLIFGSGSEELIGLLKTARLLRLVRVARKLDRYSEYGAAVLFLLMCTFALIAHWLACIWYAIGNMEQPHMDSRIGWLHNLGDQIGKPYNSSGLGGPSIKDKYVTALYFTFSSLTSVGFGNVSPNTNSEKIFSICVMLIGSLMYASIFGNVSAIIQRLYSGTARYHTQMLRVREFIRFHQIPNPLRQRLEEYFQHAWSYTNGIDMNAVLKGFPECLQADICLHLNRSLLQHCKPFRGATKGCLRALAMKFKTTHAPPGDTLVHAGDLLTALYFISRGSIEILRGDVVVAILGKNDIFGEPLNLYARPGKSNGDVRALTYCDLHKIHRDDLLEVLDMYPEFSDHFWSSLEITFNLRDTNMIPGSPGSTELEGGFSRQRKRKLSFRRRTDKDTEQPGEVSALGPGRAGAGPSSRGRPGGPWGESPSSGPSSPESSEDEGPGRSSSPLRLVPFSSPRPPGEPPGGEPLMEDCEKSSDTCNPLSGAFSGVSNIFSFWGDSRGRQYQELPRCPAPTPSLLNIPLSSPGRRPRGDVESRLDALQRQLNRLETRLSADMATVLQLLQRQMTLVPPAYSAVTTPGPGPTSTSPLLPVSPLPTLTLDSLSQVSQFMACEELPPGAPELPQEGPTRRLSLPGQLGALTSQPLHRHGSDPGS
row,Compound,"hERG current change (%, negative = inhibition) at 10uM [%]"
1,Cc1cccc2nc(CSCc3ccco3)cn12,-2.01
2,COc1ccc(NC(=O)CSc2nc3c(sc4ccccc43)c(=O)n2CCCN2CCCC2)cc1,-30.8
3,Cc1ccc(N(CCCCN2C(=O)c3ccccc3C2=O)C(=O)c2ccc(Cl)s2)cc1,2.79
4,COc1cccc(OC)c1C(=O)Nc1ccc(N2CCCC2)cc1,7.52
5,O=C(CSC1=Nc2ccccc2C2=NC(c3ccccc3)C(=O)N12)NC1CCCCC1 (stereo not drawn),-20.1
6,O=C(NC1CCCN(Cc2ccc(Cl)cc2)C1)c1ccoc1 (stereo not drawn),-50.1
7,O=C(Nc1ccc(F)cc1)c1cc2ccccc2o1,20
8,CN1C(CC(=O)Nc2ccc(Br)cc2)c2ccccc2CC1(C)C (stereo not drawn),-38.2
9,COc1ccc(-c2cc(=O)oc3cc(OCC(=O)NCc4ccccn4)ccc23)cc1,-6.52
10,CCNC(=O)NC1(C(=O)N2CCC(Cc3ccccc3)CC2)CCCCC1,21.7
11,Cc1nc2nc(-c3ccc(F)cc3)cn2nc1C,7.58
12,CCCn1nnnc1SCC(=O)Nc1cccc(NC(=O)c2ccco2)c1,-34.8
13,S=C(NCc1cccnc1)Nc1cccc(Cl)c1,-9.78
14,CCCNC(=O)c1onc(CSc2nc3ccccc3[nH]2)c1C(=O)NCCC,-35.7
15,Cc1ccnc(SCCn2c(N3CCN(C)CC3)nc3c2c(=O)n(C)c(=O)n3C)n1,13.6
16,CCNC(=O)/C(=C\c1ccc2c(c1)OCO2)NC(=O)c1ccc(Br)cc1,-69.7
17,CCOc1ccc(OCCC(=O)Nc2ccc3c(c2)OCO3)cc1,10.2
18,O=C(NCc1ccncc1)C1CCCN(S(=O)(=O)c2cc(Cl)ccc2Cl)C1 (stereo not drawn),-61.2
19,CC(OC(=O)C1CCN(S(=O)(=O)c2ccccc2)CC1)C(=O)Nc1ncc(Cl)cc1Cl (stereo not drawn),-64
20,COc1cc(S(=O)(=O)N2CCN(C(=O)c3ccco3)CC2)c(OC)cc1C,6.03
21,NC(=O)c1c(-c2cccs2)csc1N,3.94
22,CC(=O)N1CCN(CCN=CC2=C(O)CC(c3ccc(Cl)cc3)CC2=O)CC1 (stereo not drawn),-15.7
23,COc1ccccc1NC(=O)/C=C/c1ccc2c(c1)OCO2,-8.32
24,Cc1nn(CC(=O)NCC(C)c2ccccc2)c(=O)c2cc3occc3n12 (stereo not drawn),-3.5

row,Compound,"hERG current change (%, negative = inhibition) at 10uM [%]"
1,CCCn1c2ccccc2c2cnn(CC(=O)NCCOC)c(=O)c21,-5.71
2,Cc1cc(=O)n(C)c(=O)n1CCCCCCN1CCCC1.O=C(O)C(=O)O,8.96
3,Cc1ccnc2nc(C(=O)OCCOc3ccc(Cl)cc3)nn12,-56.2
4,CN1CCN(CCc2nc3cc(NC(=O)COc4ccc(Cl)cc4)ccc3n2C)CC1,-61
5,Cc1cc(S(=O)(=O)N2CCCC(N(C)CCc3ccccn3)C2)c(C)cc1Cl (stereo not drawn),-71.6
6,Fc1ccccc1CSc1nnc(-c2ccccc2)o1,-9.31
7,C/C(=N\NC(=O)c1cccc(S(=O)(=O)N2CCCC2)c1)c1ccncc1,-1.9
8,O=C(CCc1nnc2ccc(NCc3ccccc3Cl)nn12)NC1CCCCC1,-7.98
9,Cl.Oc1cccc(Nc2nc(NCC3CCCO3)c3ccccc3n2)c1 (stereo not drawn),-61.4
10,CSc1ccc(Cl)c(C(=O)Nc2ccc(N3CCOCC3)cc2)c1,-1.67
11,COc1ccc(CNC(=O)C2CCN(S(=O)(=O)c3cccc4nonc34)CC2)cc1,-0.634
12,COc1cc(C2Nc3cccc4cccc(c34)N2)ccc1OC(C)=O,11.2
13,CCOc1ccc(NC(=O)CN2CCN(C(=O)C3CCCO3)CC2)cc1 (stereo not drawn),-32.6
14,CCOc1ccccc1N(CC(=O)NC1CCCCC1)C(=O)CNC(=O)c1ccco1,8.1
15,COCc1nnc(NC(=O)c2ccc(S(=O)(=O)N(CC(C)C)CC(C)C)cc2)o1,-7.19
16,Cl.Fc1ccc(CN2C3=NCCCN3c3ccccc32)cc1,-71.2
17,CCc1ccc(CN(C)C(=O)c2cc(COc3ccc(-n4cncn4)cc3)on2)cc1,-42.5
18,CCOCCCNC(=O)CN1CCN(Cc2ccccc2C)C1=O,-5.69
19,CCCNC(=O)N1CCC(c2nc3ccccc3s2)CC1,-16.8
20,CCC(C(=O)OCC(=O)c1c(N)n(CC(C)C)c(=O)n(C)c1=O)c1ccccc1 (stereo not drawn),-2.13
21,O=S(=O)(c1ccccc1)c1cnn(-c2ccccc2)c1-c1ccc(F)cc1,-0.19
22,Cc1ccc(NC(=O)CSc2nnc(-c3cccs3)n2Cc2ccco2)cc1,-61.6
23,CC(=NCCCn1ccnc1)c1c(O)n(-c2ccccc2)c(=O)[nH]c1=O,5.91
24,COc1cc(N2C(=O)CC(=O)NC2=O)cc(OC)c1OC,17.1

row,Compound,"hERG current change (%, negative = inhibition) at 10uM [%]"
1,COc1cccc(C(=O)NCCCNC(=O)c2cccc(OC)c2)c1,1.43
2,O=C(CSc1nncc2ccccc12)Nc1ccc(C(=O)O)cc1,10.6
3,O=C(O)c1cccc(N2C(=O)c3cccc4cccc(c34)C2=O)c1,12.7
4,CC(C)N1C(=O)CCC1C(=O)NC1CCCC1 (stereo not drawn),-3.05
5,CN(CCc1ccccn1)C1CCCN(S(=O)(=O)c2ccc(F)c(Cl)c2)C1 (stereo not drawn),-48
6,Cn1c(=O)c2c(ncn2CC(=O)OCC(=O)Nc2ccccc2Cl)n(C)c1=O,4.46
7,COc1ccc(C(=O)NCC(=O)N/N=C/c2cccc(OC(=O)c3ccco3)c2)cc1OC,21.6
8,Cc1ccc2c(c1)c1nnc(SCC(=O)Nc3ccc(N(C)C)cc3)nc1n2CC(=O)O,6
9,O=C(CSc1ccc2nnc(-c3cccnc3)n2n1)N1CCOCC1,-25
10,Cc1ccc(C)c(CN2C(=O)CSc3ccc(C(=O)N4CCCC4)cc32)c1,-17
11,N#C/C(=C\N1CCCCC1)S(=O)(=O)c1ccc(Cl)cc1,15.6
12,COc1ccc(C2CC(c3ccccc3)Nc3nc(NS(C)(=O)=O)nn32)cc1 (stereo not drawn),7.1
13,Cc1c(CC(=O)N2C[C@H]3C[C@@H](C2)c2cccc(=O)n2C3)c(=O)oc2cc3occ(C(C)(C)C)c3cc12,-73.4
14,O=C(NC(NC(=O)c1c(F)cccc1F)c1ccc([N+](=O)[O-])cc1)c1c(F)cccc1F,-43.8
15,O=C(Nc1nc(-c2ccc(Cl)cc2Cl)cs1)c1ccc(OCC2CCCO2)cc1 (stereo not drawn),6.82
16,C/C=C/c1ccc(OCC(=O)Nc2ccc(C(N)=O)cc2)c(OC)c1,7.23
17,O=C1c2ccccc2C(=O)C1c1ccccn1,6.76
18,COc1ccccc1N1CCN(C(=O)c2ccc(S(=O)(=O)N3CCCCCC3)cc2)CC1,-39.8
19,COCCN(C(=O)/C=C/c1ccccc1)c1nnc(-c2cccnc2)s1,-9.61
20,COc1ccc(-c2oc3ccccc3c(=O)c2OC(C)=O)cc1,-11.3
21,Cc1ccc2occ(C(c3nnnn3C3CCCC3)N3CCN(C(=O)c4ccco4)CC3)c(=O)c2c1 (stereo not drawn),-45.7
22,O=C(CN1CCN(c2ccccc2O)CC1)Nc1ccc([N+](=O)[O-])cc1Br,-6.3
23,Cc1cc2oc(C(=O)Nc3c(C)n(C)n(-c4ccccc4)c3=O)c(C)c2cc1Cl,-72.2
24,O=C(COC(=O)c1ncc(Cl)c(Cl)c1Cl)NC1CCCCCC1,19

row,Compound,"hERG current change (%, negative = inhibition) at 10uM [%]"
1,Cc1n[nH]c(=O)c2c(NC(=O)CSc3cc(Cl)ccc3Cl)oc(C)c12,-10.9
2,Cc1nc([N+](=O)[O-])cn1Cc1cccc([N+](=O)[O-])c1,-8.42
3,COc1ccc(CCNC(=O)C2CCN(Cc3nc(-c4ccccc4C)oc3C)CC2)cc1OC,-79.2
4,Cc1ccnc2c(N3C(=O)C4C5c6ccccc6C(c6ccccc65)C4C3=O)cccc12 (stereo not drawn),-2.78
5,O=C(Nc1ccc(F)cc1)N1CCN(C(=O)C2CCCO2)CC1 (stereo not drawn),2.96
6,COc1nnc(-c2ccc(N3CCOCC3)c(NC(=O)C3CCCCC3)c2)c2ccccc12,-37.3
7,CC1CCCCN1CC(O)COCc1ccccc1.Cl (stereo not drawn),5.66
8,CN(CC(=O)Nc1c(Cl)cccc1Cl)C(=O)c1ccncc1,19.4
9,O=C(NCCN1CCN(C(=O)c2ccc([N+](=O)[O-])cc2)CC1)C(=O)NCc1ccccc1,-78.9
10,COc1cccc(C(=O)N2CCN(C(=O)Cc3ccccc3)CC2)c1.O=C(O)C(=O)O,-0.00122
11,CN1C(C(=O)NCc2ccco2)CC2Cn3c(nc4ccccc43)C21 (stereo not drawn),10.3
12,O=C(CSCc1ccc([N+](=O)[O-])cc1)NC1CC2CCC1C2 (stereo not drawn),-15.3
13,O=C(Nc1ccc(S(=O)(=O)N2CCOCC2)cc1)c1ccc(Br)o1,-64.8
14,Cc1nn(Cc2ccccc2)c(C)c1NC(=O)CCCn1nc([N+](=O)[O-])c(Cl)c1C,-43
15,O=C(N/N=C\c1ccc(F)cc1)c1ccc(Cn2cc(Br)c([N+](=O)[O-])n2)o1,-59.9
16,O=C(Cc1cccs1)N1CCCC(c2nc3c(nnn3Cc3cccc(Cl)c3)c(=O)[nH]2)C1 (stereo not drawn),-55.6
17,O=C1CSC(c2ccc(Cl)c(Cl)c2)N1c1nccs1 (stereo not drawn),-1.93
18,COc1ccccc1N1CCN(S(=O)(=O)c2ccc3c(c2)oc(=O)n3C)CC1,26
19,CC1CCCN(C(=O)Nc2ccc(Br)cc2Cl)C1 (stereo not drawn),-16.4
20,COc1ccc(S(N)(=O)=O)cc1C(=O)NCCCN1CCN(c2ccccc2OC)CC1.CS(=O)(=O)O,2.27
21,Cc1ccc(C2CC(c3ccc(NS(C)(=O)=O)cc3)=NN2C(=O)c2ccco2)cc1 (stereo not drawn),-78.5
